# According to article PMC11006913:
# Positions count from the first letter of the chain named.
# Key:
# Test in all cases: PBM; 200 nM protein, PBS
# Conditions in all cases: dsDNA, one strand shown
# [1] = target: HOXA4 (Homo sapiens, UniProt Q00056 201-287, W262R)
# [2] = target: HOXA4 (Homo sapiens, UniProt Q00056 201-287, R217L)
# [3] = target: HOXA4 (Homo sapiens, UniProt Q00056 201-287)
# [4] = target: HOXA7 (Homo sapiens, UniProt P31268 116-202)
# [5] = target: HOXA7 (Homo sapiens, UniProt P31268 116-202, W177C)
# Sequence of HOXA7 (Homo sapiens, UniProt P31268 116-202, W177C) (P31268 116-202 W177C): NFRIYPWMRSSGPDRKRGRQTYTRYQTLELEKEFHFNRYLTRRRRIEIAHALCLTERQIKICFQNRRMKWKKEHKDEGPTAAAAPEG
# [6] = target: HOXC10 (Homo sapiens, UniProt Q9NYD6 254-340, K271E)
# Sequence of HOXC10 (Homo sapiens, UniProt Q9NYD6 254-340, K271E) (Q9NYD6 254-340 K271E): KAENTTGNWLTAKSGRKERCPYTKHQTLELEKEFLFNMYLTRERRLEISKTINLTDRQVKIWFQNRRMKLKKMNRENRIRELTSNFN
# [7] = target: T1, PAX4 (Homo sapiens, UniProt O43316 9-242, R200K)
# T1 sequence: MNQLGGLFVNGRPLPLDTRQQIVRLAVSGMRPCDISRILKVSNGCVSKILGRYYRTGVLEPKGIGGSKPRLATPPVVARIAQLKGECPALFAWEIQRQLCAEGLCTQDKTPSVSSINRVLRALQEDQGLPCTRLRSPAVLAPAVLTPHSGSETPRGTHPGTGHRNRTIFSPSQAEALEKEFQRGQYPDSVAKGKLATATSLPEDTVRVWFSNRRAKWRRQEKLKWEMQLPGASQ
# [8] = target: T2, PAX4 (Homo sapiens, UniProt O43316 9-242)
# T2 sequence: T1 sequence with K192R
# [9] = target: T3, PAX4 (Homo sapiens, UniProt O43316 9-242, R200Q)
# T3 sequence: T1 sequence with K192Q
# [10] = target: T4, PAX4 (Homo sapiens, UniProt O43316 9-242, R227W)
# T4 sequence: T1 sequence with K192R, R219W
# [11] = target: HOXC10 (Homo sapiens, UniProt Q9NYD6 254-340)
# Sequence of HOXC10 (Homo sapiens, UniProt Q9NYD6 254-340) (Q9NYD6 254-340): as the sequence (Q9NYD6 254-340 K271E) above, with E18K counted along it
# [12] = target: PITX2 (Homo sapiens, UniProt Q99697 72-157)
# [13] = target: T5, SIX6 (Homo sapiens, UniProt O95475 114-200, L143V)
# T5 sequence: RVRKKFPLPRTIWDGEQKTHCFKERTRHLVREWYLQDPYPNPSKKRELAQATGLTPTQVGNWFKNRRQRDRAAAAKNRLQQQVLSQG
# [14] = target: T6, SIX6 (Homo sapiens, UniProt O95475 114-200, H141N)
# T6 sequence: T5 sequence with H28N, V30L
# [15] = target: T7, SIX6 (Homo sapiens, UniProt O95475 114-200, L143M)
# T7 sequence: T5 sequence with V30M
# [16] = target: T8, SIX6 (Homo sapiens, UniProt O95475 114-200, L143I)
# T8 sequence: T5 sequence with V30I
# [17] = target: T9, SIX6 (Homo sapiens, UniProt O95475 114-200, T165A)
# T9 sequence: T5 sequence with V30L, T52A
# [18] = target: T10, SIX6 (Homo sapiens, UniProt O95475 114-200)
# T10 sequence: T5 sequence with V30L
# [19] = target: HOXD13 (Homo sapiens, UniProt P35453 263-343, T313R)
# Sequence of HOXD13 (Homo sapiens, UniProt P35453 263-343, T313R) (P35453 263-343 T313R): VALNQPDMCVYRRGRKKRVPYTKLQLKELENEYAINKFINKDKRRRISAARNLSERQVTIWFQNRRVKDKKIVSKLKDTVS
# [20] = target: HOXD13 (Homo sapiens, UniProt P35453 263-343, T313A)
# Sequence of HOXD13 (Homo sapiens, UniProt P35453 263-343, T313A) (P35453 263-343 T313A): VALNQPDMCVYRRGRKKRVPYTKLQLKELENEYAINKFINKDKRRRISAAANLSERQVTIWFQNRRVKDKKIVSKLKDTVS
# Sequence of HOXA7 (Homo sapiens, UniProt P31268 116-202) (P31268 116-202): as the sequence (P31268 116-202 W177C) above, with C62W counted along it
# Sequence of HOXA4 (Homo sapiens, UniProt Q00056 201-287, W262R) (Q00056 201-287 W262R): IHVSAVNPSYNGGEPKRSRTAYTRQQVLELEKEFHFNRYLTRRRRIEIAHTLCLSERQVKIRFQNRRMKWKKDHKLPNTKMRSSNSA
# Sequence of HOXA4 (Homo sapiens, UniProt Q00056 201-287, R217L) (Q00056 201-287 R217L): as the sequence (Q00056 201-287 W262R) above, with R17L, R62W counted along it
# Sequence of HOXA4 (Homo sapiens, UniProt Q00056 201-287) (Q00056 201-287): as the sequence (Q00056 201-287 W262R) above, with R62W counted along it
sequence,measurement,setting,value
CCGGAGCC,binding signal,[1],"9.74 upbm affinity estimate (log intensity, higher = more binding, comparable within an allelic series)"
same,binding signal,[2],"9.76 upbm affinity estimate (log intensity, higher = more binding, comparable within an allelic series)"
same,binding signal,[3],"9.77 upbm affinity estimate (log intensity, higher = more binding, comparable within an allelic series)"
CTAATTGC,binding signal,[1],"10.4 upbm affinity estimate (log intensity, higher = more binding, comparable within an allelic series)"
same,binding signal,[4],"11.4 upbm affinity estimate (log intensity, higher = more binding, comparable within an allelic series)"
same,binding signal,[2],"11.8 upbm affinity estimate (log intensity, higher = more binding, comparable within an allelic series)"
same,binding signal,[3],"13.8 upbm affinity estimate (log intensity, higher = more binding, comparable within an allelic series)"
same,binding signal,[5],"8.67 upbm affinity estimate (log intensity, higher = more binding, comparable within an allelic series)"
GTACTTAA,binding signal,[6],"11.9 upbm affinity estimate (log intensity, higher = more binding, comparable within an allelic series)"
ACGGCTGG,binding signal,[7],"9.35 upbm affinity estimate (log intensity, higher = more binding, comparable within an allelic series)"
same,binding signal,[8],"9.44 upbm affinity estimate (log intensity, higher = more binding, comparable within an allelic series)"
same,binding signal,[9],"9.48 upbm affinity estimate (log intensity, higher = more binding, comparable within an allelic series)"
same,binding signal,[10],"9.39 upbm affinity estimate (log intensity, higher = more binding, comparable within an allelic series)"
ACCACTTA,binding signal,[11],"10.9 upbm affinity estimate (log intensity, higher = more binding, comparable within an allelic series)"
CGGTCCAA,binding signal,[12],"7.89 upbm affinity estimate (log intensity, higher = more binding, comparable within an allelic series)"
CCCGGCGG,binding signal,[13],"8.98 upbm affinity estimate (log intensity, higher = more binding, comparable within an allelic series)"
same,binding signal,[14],"9.13 upbm affinity estimate (log intensity, higher = more binding, comparable within an allelic series)"
same,binding signal,[15],"9.17 upbm affinity estimate (log intensity, higher = more binding, comparable within an allelic series)"
same,binding signal,[16],"9 upbm affinity estimate (log intensity, higher = more binding, comparable within an allelic series)"
same,binding signal,[17],"9.22 upbm affinity estimate (log intensity, higher = more binding, comparable within an allelic series)"
same,binding signal,[18],"9.12 upbm affinity estimate (log intensity, higher = more binding, comparable within an allelic series)"
ACCCGGGC,binding signal,[7],"9.17 upbm affinity estimate (log intensity, higher = more binding, comparable within an allelic series)"
same,binding signal,[8],"9.14 upbm affinity estimate (log intensity, higher = more binding, comparable within an allelic series)"
same,binding signal,[9],"9.34 upbm affinity estimate (log intensity, higher = more binding, comparable within an allelic series)"
same,binding signal,[10],"9.37 upbm affinity estimate (log intensity, higher = more binding, comparable within an allelic series)"
CGGGCTCC,binding signal,[1],"9.62 upbm affinity estimate (log intensity, higher = more binding, comparable within an allelic series)"
same,binding signal,[7],"8.72 upbm affinity estimate (log intensity, higher = more binding, comparable within an allelic series)"
same,binding signal,[8],"8.72 upbm affinity estimate (log intensity, higher = more binding, comparable within an allelic series)"
same,binding signal,[2],"9.45 upbm affinity estimate (log intensity, higher = more binding, comparable within an allelic series)"
same,binding signal,[9],"9.02 upbm affinity estimate (log intensity, higher = more binding, comparable within an allelic series)"
same,binding signal,[3],"9.29 upbm affinity estimate (log intensity, higher = more binding, comparable within an allelic series)"
same,binding signal,[10],"9.04 upbm affinity estimate (log intensity, higher = more binding, comparable within an allelic series)"
CACGCGTG,binding signal,[12],"7.84 upbm affinity estimate (log intensity, higher = more binding, comparable within an allelic series)"
AATTAGCT,binding signal,[7],"11.7 upbm affinity estimate (log intensity, higher = more binding, comparable within an allelic series)"
same,binding signal,[8],"12.2 upbm affinity estimate (log intensity, higher = more binding, comparable within an allelic series)"
same,binding signal,[9],"11.9 upbm affinity estimate (log intensity, higher = more binding, comparable within an allelic series)"
same,binding signal,[10],"10.9 upbm affinity estimate (log intensity, higher = more binding, comparable within an allelic series)"
CCGGTGGC,binding signal,[19],"9.44 upbm affinity estimate (log intensity, higher = more binding, comparable within an allelic series)"
same,binding signal,[20],"9.43 upbm affinity estimate (log intensity, higher = more binding, comparable within an allelic series)"
CCAGCCAG,binding signal,[19],"9.41 upbm affinity estimate (log intensity, higher = more binding, comparable within an allelic series)"
same,binding signal,[20],"9.56 upbm affinity estimate (log intensity, higher = more binding, comparable within an allelic series)"
CCTGGGCC,binding signal,[11],"10.1 upbm affinity estimate (log intensity, higher = more binding, comparable within an allelic series)"
same,binding signal,[6],"9.99 upbm affinity estimate (log intensity, higher = more binding, comparable within an allelic series)"
CCGACGCC,binding signal,[4],"8.58 upbm affinity estimate (log intensity, higher = more binding, comparable within an allelic series)"
same,binding signal,[5],"8.45 upbm affinity estimate (log intensity, higher = more binding, comparable within an allelic series)"
CCGACCTC,binding signal,[19],"9.52 upbm affinity estimate (log intensity, higher = more binding, comparable within an allelic series)"
same,binding signal,[20],"9.44 upbm affinity estimate (log intensity, higher = more binding, comparable within an allelic series)"
ATAATGGG,binding signal,[4],"11.2 upbm affinity estimate (log intensity, higher = more binding, comparable within an allelic series)"
same,binding signal,[5],"8.88 upbm affinity estimate (log intensity, higher = more binding, comparable within an allelic series)"
CGGTCGGC,binding signal,[12],"7.99 upbm affinity estimate (log intensity, higher = more binding, comparable within an allelic series)"
CGGCGCCG,binding signal,[13],"8.75 upbm affinity estimate (log intensity, higher = more binding, comparable within an allelic series)"
same,binding signal,[14],"8.89 upbm affinity estimate (log intensity, higher = more binding, comparable within an allelic series)"
same,binding signal,[15],"8.74 upbm affinity estimate (log intensity, higher = more binding, comparable within an allelic series)"
same,binding signal,[16],"8.87 upbm affinity estimate (log intensity, higher = more binding, comparable within an allelic series)"
same,binding signal,[17],"8.83 upbm affinity estimate (log intensity, higher = more binding, comparable within an allelic series)"
same,binding signal,[18],"8.9 upbm affinity estimate (log intensity, higher = more binding, comparable within an allelic series)"
